Assays:
Conditions in all cases: concentration: 1 μM, replicates: in singlicate; n = 1
PIK3C2G = tested on: PIK3C2G
PIK3CA = tested on: PIK3CA
PIK3CB = tested on: PIK3CB
PIK3CD = tested on: PIK3CD
PIK3CG = tested on: PIK3CG
PIK4CB = tested on: T1, PIK4CB
T1 construct: gene PI4KB

PIKFYVE = tested on: PIKFYVE
PIM1 = tested on: PIM1
PIM2 = tested on: PIM2
PIM3 = tested on: PIM3
PIP5K1A = tested on: PIP5K1A
PIP5K1C = tested on: PIP5K1C
PIP5K2B = tested on: PIP5K2B
PIP5K2C = tested on: T2, PIP5K2C
T2 construct: gene PIP4K2C

PKAC-alpha = tested on: T3, PKAC-alpha
T3 construct: gene PRKACA

PKAC-beta = tested on: T4, PKAC-beta
T4 construct: gene PRKACB

PKMYT1 = tested on: PKMYT1
PKN1 = tested on: PKN1
PKN2 = tested on: PKN2
PLK1 = tested on: PLK1
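Also: KINOMEscan kinase panel screen.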

Row | Structure (SMILES) | %Inh (PIK3C2G) [%] | %Inh (PIK3CA) [%] | %Inh (PIK3CB) [%] | %Inh (PIK3CD) [%] | %Inh (PIK3CG) [%] | %Inh (PIK4CB) [%] | %Inh (PIKFYVE) [%] | %Inh (PIM1) [%] | %Inh (PIM2) [%] | %Inh (PIM3) [%] | %Inh (PIP5K1A) [%] | %Inh (PIP5K1C) [%] | %Inh (PIP5K2B) [%] | %Inh (PIP5K2C) [%] | %Inh (PKAC-alpha) [%] | %Inh (PKAC-beta) [%] | %Inh (PKMYT1) [%] | %Inh (PKN1) [%] | %Inh (PKN2) [%] | %Inh (PLK1) [%]
1 | CN1CCN(Cc2ccc(NC(=O)Nc3ccc(N(C)c4ccnc(Nc5ccc(CS(C)(=O)=O)cc5)n4)cc3)cc2)CC1.Cl [GW827654] | 6 | 0 | 16 | 0 | 26 | 30 | 7 | 0 | 0 | 45 | 74 | 0 | 69 | 78 | 0 | 23 | 10 | 41 | 0 | 7
2 | N#CC1(c2cccc(C(=O)Nc3cccc(Oc4ccc5nc(NC(=O)C6CC6)sc5n4)c3)c2)CC1 | 0 | 0 | 0 | 0 | 0 | 0 | 0 | 0 | 17 | 7 | 3 | 59 | 0 | 23 | 34 | 0 | 0 | 0 | 0 | 13
3 | Cc1ccccc1CC(=O)N1CCc2cc(-c3cn(C)c4ncnc(N)c34)ccc21 [GSK2603346] | 0 | 0 | 0 | 25 | 0 | 0 | 0 | 0 | 0 | 0 | 0 | 15 | 0 | 5 | 0 | 0 | 0 | 15 | 20 | 0
4 | O=C(Nc1n[nH]c2nc(-c3ccccc3O)ccc12)C1CC1 [SB-711880] | 0 | 0 | 0 | 0 | 17 | 24 | 30 | 0 | 0 | 0 | 0 | 77 | 0 | 43 | 0 | 0 | 7 | 0 | 0 | 0
5 | Cl.O=C(Nc1ccc(Oc2ccc3[nH]c(NC(=O)c4ccco4)nc3c2)cc1)Nc1cc(C(F)(F)F)ccc1F [GW683134] | 0 | 100 | 0 | 8 | 99.9 | 18 | 0 | 0 | 0 | 0 | 0 | 10 | 0 | 0 | 0 | 8 | 0 | 7 | 0 | 0

Source: paper PMC5540273 (PLoS ONE, 2017)
